Laboratory results reported in publication PMC7862700, “An all-to-all approach to the identification of sequence-specific readers for epigenetic DNA modifications on cytosine”.

How the values were obtained:
Assay in all cases: DAPPL (digital affinity profiling via proximity ligation, sequencing); 10 mM Tris-HCl pH 7.5, 50 mM NaCl, 1 mM DTT, 4% glycerol, room temperature, 30 min; GST-TFs on glutathione beads, 16-mer random dsDNA library, 0.1% formaldehyde crosslink after washing; high values mean tight binding
Settings in all cases: protein: recombinant; tags: N-terminal GST; dsDNA, one strand shown
FLI1 = target: T1, FLI1 (Homo sapiens, UniProt Q01543 1-452)
T1 sequence: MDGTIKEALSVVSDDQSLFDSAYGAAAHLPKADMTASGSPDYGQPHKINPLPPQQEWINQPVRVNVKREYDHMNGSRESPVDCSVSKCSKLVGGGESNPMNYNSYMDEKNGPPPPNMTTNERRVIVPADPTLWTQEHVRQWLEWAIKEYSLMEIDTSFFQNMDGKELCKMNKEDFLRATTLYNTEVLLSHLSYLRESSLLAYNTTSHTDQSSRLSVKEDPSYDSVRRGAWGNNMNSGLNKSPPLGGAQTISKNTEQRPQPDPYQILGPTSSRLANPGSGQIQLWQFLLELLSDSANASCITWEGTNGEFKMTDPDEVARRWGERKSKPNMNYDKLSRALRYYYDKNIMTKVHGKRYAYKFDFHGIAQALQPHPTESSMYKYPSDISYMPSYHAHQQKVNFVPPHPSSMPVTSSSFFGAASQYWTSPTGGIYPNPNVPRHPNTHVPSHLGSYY
Method in brief: (§1)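 Human transcription factors fused to GST were expressed in yeast, captured on glutathione beads, given DNA barcodes and pooled with a GST-only negative control. Pools were incubated with 200 nmole of a 16-mer random double-stranded DNA library in Tris/NaCl/DTT/glycerol buffer at room temperature for 30 min. They were then washed, crosslinked with 0.1% formaldehyde, proximity-ligated (BsaI/T4 ligase, 1 h, 37 °C), PCR-amplified and sequenced on an Illumina NextSeq500. Binding signal is each 6-mer's read frequency for a factor divided by its frequency for the GST control.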

ELK1 = target: T2, ELK1 (Homo sapiens, UniProt P19419 1-428)
T2 sequence: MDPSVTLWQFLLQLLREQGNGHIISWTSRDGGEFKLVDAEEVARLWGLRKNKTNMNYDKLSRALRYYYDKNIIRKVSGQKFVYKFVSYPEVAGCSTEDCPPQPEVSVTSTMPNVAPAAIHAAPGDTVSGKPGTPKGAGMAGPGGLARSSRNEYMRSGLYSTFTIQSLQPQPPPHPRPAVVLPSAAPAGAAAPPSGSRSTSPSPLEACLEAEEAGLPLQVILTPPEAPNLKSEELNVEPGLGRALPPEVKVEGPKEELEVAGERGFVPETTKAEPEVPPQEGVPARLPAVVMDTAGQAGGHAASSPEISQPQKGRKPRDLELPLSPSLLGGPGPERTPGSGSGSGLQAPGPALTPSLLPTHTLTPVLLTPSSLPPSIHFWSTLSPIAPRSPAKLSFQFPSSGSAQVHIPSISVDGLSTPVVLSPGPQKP
Method in brief: as §1

GABPA = target: T3, GABPA (Homo sapiens, UniProt Q06546 1-454)
T3 sequence: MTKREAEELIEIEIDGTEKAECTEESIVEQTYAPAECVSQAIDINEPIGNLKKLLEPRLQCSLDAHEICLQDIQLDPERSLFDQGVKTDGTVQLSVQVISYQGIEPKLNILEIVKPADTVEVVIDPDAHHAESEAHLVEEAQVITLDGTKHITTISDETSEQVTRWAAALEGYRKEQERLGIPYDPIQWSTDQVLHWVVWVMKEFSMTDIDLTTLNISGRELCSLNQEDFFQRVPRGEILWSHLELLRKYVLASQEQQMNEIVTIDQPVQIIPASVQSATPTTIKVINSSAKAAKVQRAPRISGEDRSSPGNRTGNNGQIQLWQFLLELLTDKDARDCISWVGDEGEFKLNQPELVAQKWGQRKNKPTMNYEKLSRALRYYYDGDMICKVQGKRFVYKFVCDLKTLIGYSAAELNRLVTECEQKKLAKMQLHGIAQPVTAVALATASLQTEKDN
Method in brief: as §1

ERG = target: T4, ERG (Homo sapiens, UniProt P11308 1-479)
T4 sequence: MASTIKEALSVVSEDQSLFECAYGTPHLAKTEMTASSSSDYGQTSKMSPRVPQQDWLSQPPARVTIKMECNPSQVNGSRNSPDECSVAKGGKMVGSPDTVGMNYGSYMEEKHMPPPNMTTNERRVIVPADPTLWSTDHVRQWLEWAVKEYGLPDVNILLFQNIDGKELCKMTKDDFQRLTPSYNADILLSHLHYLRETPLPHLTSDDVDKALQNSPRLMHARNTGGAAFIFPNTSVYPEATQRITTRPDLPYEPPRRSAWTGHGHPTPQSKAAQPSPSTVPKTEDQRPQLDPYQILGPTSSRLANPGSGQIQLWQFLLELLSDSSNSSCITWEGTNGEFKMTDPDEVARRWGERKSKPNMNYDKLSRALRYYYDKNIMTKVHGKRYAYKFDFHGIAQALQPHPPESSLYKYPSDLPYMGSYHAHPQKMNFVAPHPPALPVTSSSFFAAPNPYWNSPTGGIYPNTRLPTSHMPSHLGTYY
Method in brief: as §1

ELF1 = ELF1 (Homo sapiens, UniProt P32519 1-619)
Method in brief: as §1

EHF = target: T5, EHF (Homo sapiens, UniProt Q9NZC4 1-300)
T5 sequence: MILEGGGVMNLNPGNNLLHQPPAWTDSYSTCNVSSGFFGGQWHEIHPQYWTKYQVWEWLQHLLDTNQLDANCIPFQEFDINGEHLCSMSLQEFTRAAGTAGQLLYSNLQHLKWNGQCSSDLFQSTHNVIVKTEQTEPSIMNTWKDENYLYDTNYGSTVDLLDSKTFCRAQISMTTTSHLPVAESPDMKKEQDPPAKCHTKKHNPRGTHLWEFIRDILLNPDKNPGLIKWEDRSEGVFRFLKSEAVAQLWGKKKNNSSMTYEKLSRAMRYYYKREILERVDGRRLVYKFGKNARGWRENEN
Method in brief: as §1

SPI1 = SPI1 (Homo sapiens, UniProt P17947 1-270)
Method in brief: as §1

SPIB = SPIB (Homo sapiens, UniProt Q01892 1-262)
Method in brief: as §1

ELK3 = target: T6, ELK3 (Homo sapiens, UniProt P41970 1-407)
T6 sequence: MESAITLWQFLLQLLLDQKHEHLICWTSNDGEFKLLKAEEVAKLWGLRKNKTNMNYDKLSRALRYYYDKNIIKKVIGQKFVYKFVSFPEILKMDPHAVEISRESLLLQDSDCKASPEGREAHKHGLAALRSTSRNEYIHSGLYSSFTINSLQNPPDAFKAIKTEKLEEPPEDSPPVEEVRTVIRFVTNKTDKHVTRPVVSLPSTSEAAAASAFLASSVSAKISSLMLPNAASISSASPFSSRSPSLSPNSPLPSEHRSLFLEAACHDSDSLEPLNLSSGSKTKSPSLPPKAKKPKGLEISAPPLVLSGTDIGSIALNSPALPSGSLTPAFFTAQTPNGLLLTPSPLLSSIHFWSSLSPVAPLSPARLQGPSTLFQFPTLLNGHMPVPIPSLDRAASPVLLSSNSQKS
Method in brief: as §1

Chain of SPIB (Q01892 whole entry): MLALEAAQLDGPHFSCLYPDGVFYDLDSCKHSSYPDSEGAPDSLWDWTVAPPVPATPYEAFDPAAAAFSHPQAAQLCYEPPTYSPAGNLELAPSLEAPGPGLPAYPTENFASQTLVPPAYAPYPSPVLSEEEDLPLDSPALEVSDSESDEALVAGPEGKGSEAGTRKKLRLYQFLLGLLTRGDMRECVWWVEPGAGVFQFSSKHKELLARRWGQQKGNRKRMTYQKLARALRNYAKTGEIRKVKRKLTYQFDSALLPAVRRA
Chain of ELF1 (P32519 whole entry): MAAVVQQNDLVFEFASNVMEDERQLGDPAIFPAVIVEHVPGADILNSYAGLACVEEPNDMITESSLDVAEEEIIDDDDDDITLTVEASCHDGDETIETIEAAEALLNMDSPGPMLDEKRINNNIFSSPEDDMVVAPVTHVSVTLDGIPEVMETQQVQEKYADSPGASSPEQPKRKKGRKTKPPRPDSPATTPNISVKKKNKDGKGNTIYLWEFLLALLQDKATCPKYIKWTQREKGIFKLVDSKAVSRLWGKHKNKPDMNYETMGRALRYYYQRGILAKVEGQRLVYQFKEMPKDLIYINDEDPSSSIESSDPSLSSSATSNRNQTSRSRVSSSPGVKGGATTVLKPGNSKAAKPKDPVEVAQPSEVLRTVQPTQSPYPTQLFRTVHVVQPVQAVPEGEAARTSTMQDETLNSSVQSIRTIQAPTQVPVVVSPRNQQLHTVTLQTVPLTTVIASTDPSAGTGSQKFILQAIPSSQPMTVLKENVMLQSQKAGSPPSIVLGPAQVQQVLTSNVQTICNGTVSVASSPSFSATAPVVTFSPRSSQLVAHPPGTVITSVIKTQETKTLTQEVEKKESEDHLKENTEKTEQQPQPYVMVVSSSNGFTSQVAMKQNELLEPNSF

| Sequence | binding signal (FLI1) | binding signal (ELK1) | binding signal (GABPA) | binding signal (ERG) | binding signal (ELF1) | binding signal (EHF) | binding signal (SPI1) | binding signal (SPIB) | binding signal (ELK3) |
| --- | --- | --- | --- | --- | --- | --- | --- | --- | --- |
| GTAACT | 1.31 fold enrichment (6-mer frequency, TF over GST control) | 1.25 fold enrichment (6-mer frequency, TF over GST control) | 1.22 fold enrichment (6-mer frequency, TF over GST control) | 1.25 fold enrichment (6-mer frequency, TF over GST control) | 1.22 fold enrichment (6-mer frequency, TF over GST control) | 1.21 fold enrichment (6-mer frequency, TF over GST control) | 1.35 fold enrichment (6-mer frequency, TF over GST control) | 1.28 fold enrichment (6-mer frequency, TF over GST control) | 1.11 fold enrichment (6-mer frequency, TF over GST control) |
| CTATCG | 1.13 fold enrichment (6-mer frequency, TF over GST control) | 1.14 fold enrichment (6-mer frequency, TF over GST control) | 1.05 fold enrichment (6-mer frequency, TF over GST control) | 1.09 fold enrichment (6-mer frequency, TF over GST control) | 1.11 fold enrichment (6-mer frequency, TF over GST control) | 1.07 fold enrichment (6-mer frequency, TF over GST control) | 1.13 fold enrichment (6-mer frequency, TF over GST control) | 1.11 fold enrichment (6-mer frequency, TF over GST control) | 1.08 fold enrichment (6-mer frequency, TF over GST control) |
| ACTGAC | 1.13 fold enrichment (6-mer frequency, TF over GST control) | 1.14 fold enrichment (6-mer frequency, TF over GST control) | 1.22 fold enrichment (6-mer frequency, TF over GST control) | 1.17 fold enrichment (6-mer frequency, TF over GST control) | 1.22 fold enrichment (6-mer frequency, TF over GST control) | 1.16 fold enrichment (6-mer frequency, TF over GST control) | 1.26 fold enrichment (6-mer frequency, TF over GST control) | 1.21 fold enrichment (6-mer frequency, TF over GST control) | 1.11 fold enrichment (6-mer frequency, TF over GST control) |
| GCTACA | 1.16 fold enrichment (6-mer frequency, TF over GST control) | 1.07 fold enrichment (6-mer frequency, TF over GST control) | 1.22 fold enrichment (6-mer frequency, TF over GST control) | 1.13 fold enrichment (6-mer frequency, TF over GST control) | 1.17 fold enrichment (6-mer frequency, TF over GST control) | 1.21 fold enrichment (6-mer frequency, TF over GST control) | 1.2 fold enrichment (6-mer frequency, TF over GST control) | 1.24 fold enrichment (6-mer frequency, TF over GST control) | 1.19 fold enrichment (6-mer frequency, TF over GST control) |
| CGATAG | 1.07 fold enrichment (6-mer frequency, TF over GST control) | 1.11 fold enrichment (6-mer frequency, TF over GST control) | 1.18 fold enrichment (6-mer frequency, TF over GST control) | 1.16 fold enrichment (6-mer frequency, TF over GST control) | 1.15 fold enrichment (6-mer frequency, TF over GST control) | 1.05 fold enrichment (6-mer frequency, TF over GST control) | 1.1 fold enrichment (6-mer frequency, TF over GST control) | 1.07 fold enrichment (6-mer frequency, TF over GST control) | 1.11 fold enrichment (6-mer frequency, TF over GST control) |
| ACACTC | 1.04 fold enrichment (6-mer frequency, TF over GST control) | 1.1 fold enrichment (6-mer frequency, TF over GST control) | 1.15 fold enrichment (6-mer frequency, TF over GST control) | 1.08 fold enrichment (6-mer frequency, TF over GST control) | 1.12 fold enrichment (6-mer frequency, TF over GST control) | 1.14 fold enrichment (6-mer frequency, TF over GST control) | 1.09 fold enrichment (6-mer frequency, TF over GST control) | 1.15 fold enrichment (6-mer frequency, TF over GST control) | 1.19 fold enrichment (6-mer frequency, TF over GST control) |
| CCATTA | 1.08 fold enrichment (6-mer frequency, TF over GST control) | 1.05 fold enrichment (6-mer frequency, TF over GST control) | 1.11 fold enrichment (6-mer frequency, TF over GST control) | 1.1 fold enrichment (6-mer frequency, TF over GST control) | 1.14 fold enrichment (6-mer frequency, TF over GST control) | 1.06 fold enrichment (6-mer frequency, TF over GST control) | 1.17 fold enrichment (6-mer frequency, TF over GST control) | 1.23 fold enrichment (6-mer frequency, TF over GST control) | 1.09 fold enrichment (6-mer frequency, TF over GST control) |
